Rows were chosen to be rich in hits. Some 6.5% of all compounds tested hit in one or more screens of this group.
HepG2 tox – qHTS for Inhibitors of TGF-b: Cytotox Counterscreen | Potency, µM (titrated, usually from 46.1 µM), without a hit: top-dose activity change, negative = cytotoxicity, actives largely listed as cytotoxic | AID 588856, 2011 | hit rate 0.76% among 410,000 | HepG2 CAGA-GFP viability, ATP luminescence, 18 h; also: potency is read from the fitted curve at half-maximal effect
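HepG2 CAGA-GFP cells (1000/well, DMEM with 1% FBS) received compound, then TGF-beta at 500 pg/mL final, and were incubated 18 hours at 37 degrees C. Viability was read by CellTiter-Glo luminescence. Media-only wells were set as complete cell-killing and DMSO as no toxicity.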
TGFb SMAD3 inh – qHTS for Inhibitors of TGF-b; Potency, µM (titrated, usually from 46.1 µM), for inactives: at the top dose activity, negative = inhibition, usual class: inhibitors; HepG2 CAGA-GFP TGF-b/SMAD3 reporter, GFP fluorescence, 18 h; TGF-beta stimulated, 500 pg/mL final; hit rate 1.2% among 410,000; AID 588855, 2011; also: potency is read from the fitted curve at half-maximal effect; % is scaled to controls: 0 for no effect and ±100 for the full control effect; nearly all actives have a fitted effect of over 65% in size
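HEPG2 CAGA-GFP reporter cells (1000/well, DMEM with 1% FBS) received compounds, then recombinant TGF-beta at 500 pg/mL final for 18 hours at 37 degrees C. Per-cell GFP summed per well was normalised to unstimulated and stimulated DMSO controls before curve fitting.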
IL1B secr inh – qHTS for Inhibitors of Inflammasome Signaling: IL-1-beta AlphaLISA Primary Screen. THP-1 LPS/ATP IL-1B secretion, AlphaLISA, 16 h; hits give low values. activity change, % at 57.5 µM. hit rate 4.7% among 360,000. AID 743279, 2014; in the data active = activity change below about -50%; inconclusive = mostly about -30% to -49%; also: % is scaled to controls: 0 for no effect and ±100 for the full control effect
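THP-1 cells pretreated 1 hr with compounds (up to 57.5 uM final), then stimulated with LPS (250 ng/mL final) plus ATP (1.25 mM final); secreted IL-1B measured by AlphaLISA after 16 hr, decreased signal indicating inhibition.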
Giardia killer – Small Molecules that selectively kill Giardia lamblia: qHTS | Giardia lamblia trophozoite viability | activity change, % at 7.66 µM, hits read low | hit rate 0.15% among 340,000 | AID 540267, 2011; in the data active = activity change below about -80%; inconclusive = between about -30% and that limit;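 also: parasites exposed to compound for two days anaerobically before the ATP read; % is scaled to controls: 0 for no effect and ±100 for the full control effect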
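Media and compound were dispensed first, then trophozoites at 100 cells/well; plates sat 48 hrs at 37 deg C without oxygen before ATP luminescence reagent was added and read after 15-30 min at room temperature.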
HT1080NT lethal – qHTS for induction of synthetic lethality in tumor cells producing 2HG: qHTS for the HT-1080-NT fibrosarcoma cell line; hit rate 1.6% among 360,000; Potency, µM (series often up to 46.1 µM), for the others: at the top dose activity, negative = less viability, usual class: cytotoxic; HT-1080-NT fibrosarcoma viability, CellTiter-Glo ATP luminescence, 48 h;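 also: NT is the 2HG producing partner of a matched IDH1 knockdown line; potency is read from the fitted curve at half-maximal effect; 0% = DMSO-treated cells and -100% = media-only wells without cells; nearly all actives have a fitted effect of over 55% in size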
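Fibrosarcoma NT cells, 750 per well in 5% FBS RPMI, were exposed to compound for 48 hours. Viability: CellTiter-Glo luminescence.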
HT1080 IDH1KD tx – qHTS for induction of synthetic lethality in tumor cells producing 2HG: qHTS for the HT-1080-IDH1KD cell line | HT-1080 IDH1 knockdown viability, ATP luminescence, 48 h | Potency, µM (doses to about 46.1 µM), inactives show at the top dose activity, negative = toxicity, most hits filed as cytotoxic | hit rate 2% among 360,000 | AID 686971, 2013;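 also: potency is read from the fitted curve at half-maximal effect; 0% = DMSO wells and -100% = cell-free medium wells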
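Viability of IDH1-knockdown HT-1080 fibrosarcoma cells was assessed by CellTiter-Glo after 48 h at 37 °C with titrated compound; concentration-effect curves were classified by fit quality and response size.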
Numbers without * were called inactive; ? = inconclusive; . = no result shown; [ ] = dose if it differs, or a comment. Unless noted, calls follow the shape of the dose curve; as a rule, active = well fitted curve in the direction sought with a large enough effect; inconclusive = small, poorly fitted or top-dose-only effect, or another doubt; inactive = no such curve, though single readings can be large; an effect the other way counts as inactive or inconclusive.

SMILES | HepG2 tox | TGFb SMAD3 inh | IL1B secr inh | Giardia killer | HT1080NT lethal | HT1080 IDH1KD tx
O=CC(=O)c1ccc(Br)cc1 | -22% | 2% | . | . | . | .
O=C(Cc1ccc(S(=O)(=O)N2CCOCC2)s1)Nc1cc(C(F)(F)F)ccc1N1CCCC1 | -13% | -29% | -8 | -1 | -2% | -10%
CC12CCC3C(=CCc4cc(O)ccc43)C1CC(=NO)C2O (stereo not drawn) | -7% | -12% | 3 | 1 | 3% | 10%
CCN(CC)CCCC(C)NC(=O)c1cc(=O)c2ccccc2o1 (stereo not drawn) | 0% | -14% | 9 | 17 | 12% | 21%
Cc1ccc(C(=O)Nc2ncc([N+](=O)[O-])s2)cc1 | -70% | ? | -67* | -86* | 18µM* | 23µM*
CC1CCC(C(C)C)C2=C1C(C#N)(C#N)C(C#N)(C#N)C(c1ccccc1)N2 (stereo not drawn) | -40% | ? | -86* | 9 | -26% | 0%[9.24 µM]
Cc1cc(S(=O)(=O)N(Cc2cccs2)Cc2ccccc2F)ccc1-n1cnnn1 | -7% | -12% | -3 | 3 | -7% | -10%
O=C(/C=C/c1ccco1)N1CCC(Cc2ccccc2)CC1 | -7% | -1% | -67* | -2 | -3% | -1%
c1ccc([C@H]2CN3C(=N2)Sc2ccccc23)cc1 | -23% | ? | -1 | -11 | -13% | -3%
Cc1cc(C)cc(C(=O)Nc2ccc(N3CCN(C(=O)c4ccco4)CC3)cc2)c1 | -86% | -9% | -52* | 2 | -3% | -3%
COC(=O)c1ccccc1-c1ccc(/C=N/NC(=O)c2cc3ccccc3o2)o1 | -8% | ? | -13 | 8 | -2% | -2%
COc1cc(SC)ccc1C(=O)Nc1cccc(C)n1 | -7% | -14% | -70* | -21 | -7% | -7%
CCCN1CCN(C(=S)NCc2ccc(Cl)cc2)CC1 | -1% | 2% | -28 | -1 | 2% | -10%
Cc1c(C(=O)N2CCOCC2)sc2ncnc(N3CCc4ccccc4C3)c12 | -21% | ? | -17 | -22 | -1% | 1%
CCCOc1ccc(C2C3=C(Nc4nc(N)[nH]c(=O)c42)c2ccccc2C3=O)cc1 (stereo not drawn) | -24% | -8% | -55* | -6 | -5% | -21%
CC(=O)Nc1nc2cc3c(cc2s1)OCO3 | -11% | 5% | -22 | 5 | -3% | -3%
COC(=O)c1cc(NC(=O)c2cccc(F)c2)cc(C(=O)OC)c1 | -10% | -2% | -11 | -1 | 1% | -1%
COC(=O)c1ccc(CCc2cc(O)ccc2O)cc1 | -10% | 0% | ? | 13 | 26µM* | ?
Cc1ccc(C(=O)c2coc3ccc(O)c(CN4CCN(C)CC4)c23)cc1 | -31% | ? | -54* | 0 | -6% | -18%
Cc1cc(NC(=O)CSCC(=O)Nc2cc(Cl)ccc2N2CCN(C)CC2)no1 | -15% | 16% | -7 | -25 | -1% | -2%
c1ccc(-c2nc3c4ccccc4ccn3c2CN2CCCCC2)cc1 | -19% | -18% | -71* | -9 | 4% | 0%
CC12CN(C(=O)c3ccc(Cl)cc3)C3(C#N)CC1CCC23C (stereo not drawn) | -13% | 7% | 29 | 6 | 11% | 9%
Cc1ccsc1C(=O)OCC(=O)NCc1ccco1 | -14% | -24% | 1 | 0 | 18% | 13%
Cc1cc(OCC(=O)OCC(=O)N2CC(C)CC(C)C2)ccc1Cl (stereo not drawn) | 2% | -5% | 6 | 25 | 2% | 6%
O=C(CC1C[C@H](C(=O)N2CCOCC2)[C@@]2(CCC3CCCC3)c3[nH]c4ccccc4c3CCN2C1=O)NCc1cccc(C(F)(F)F)c1 (stereo partly drawn) | 4% | 24% | 3 | 3 | 16% | 10%
SMILES | HepG2 tox | TGFb SMAD3 inh | IL1B secr inh | Giardia killer | HT1080NT lethal | HT1080 IDH1KD tx
N#C/C(=C\c1ccc(C#N)cc1)C(=O)c1ccccc1 | -31% | -29% | 4 | 12 | -1% | -8%
Cc1ccc2c(c1)c1c3n2CCN(C(=O)CCl)C3CCC1 (stereo not drawn) | -102% | ? | -99* | 4 | 16µM* | ?
CCOc1ccc(C(NC(C)=O)c2cc(Cl)c3cccnc3c2O)cc1 (stereo not drawn) | -59% | 3.2µM* | . | . | . | .
CCOc1cc(-c2cc(-c3ccc(N)cc3)nc(N)c2C#N)ccc1O | -10% | ? | -62* | 3 | ? | ?
COc1ccccc1CNC(=O)C(C)n1nc(C)n2c(cc3occc32)c1=O (stereo not drawn) | -1% | -19% | -11 | 7 | 7% | 18%
Cc1ccc(O)c(C(=O)/C=C/c2ccc3c(c2)OCCCO3)c1 | -136% | ? | -105* | 7 | ? | ?
CCOC(=O)C1(Cc2ccc(Cl)cc2)CCN(CCCn2cccn2)CC1 | -24% | 3% | -58* | -16 | -18% | -11%
CC(NC(=S)NC1CCCCC1)c1ccc(C(C)(C)C)cc1 (stereo not drawn) | -15% | ? | -20 | -4 | -27% | 23µM*
OC(CNc1nc(-c2cccnc2)nc2ccccc12)c1ccccc1 (stereo not drawn) | -34% | -27% | -66* | -9 | ? | ?
Cc1cc2nc(CCN(C(=S)NCC(C)C)C3CCCC3)[nH]c2cc1C | -34% | -10% | -66* | -12 | ? | ?
C[C@@H]1CN([C@H](C)CO)C(=O)c2cc(NC(=O)Nc3ccc(C(F)(F)F)cc3)ccc2O[C@H]1CN(C)S(=O)(=O)c1ccc(Cl)cc1 | 2% | ? | 0 | -21 | -25% | -22%
O=C(CCCN1C(=O)/C(=C/c2ccccc2)SC1=S)Nc1cccc(O)c1 | -67% | 14µM* | -52* | -1 | -27% | -24%
Cc1cc(-c2ccc(/C=N/n3cnnc3)o2)c(C)c([N+](=O)[O-])c1 | 5% | 0% | -71* | -3 | 9% | 3%
COc1ccc(N2C(=O)C(Cl)=C(Oc3cccc(OC)c3)C2=O)cc1 | -33% | -4% | -102* | 5 | 18µM* | 21µM*
CCO[C@@H]1OC(C(=O)N2CCN(Cc3ccc4c(c3)OCO4)CC2)=C[C@H](c2ccc(C(F)(F)F)cc2)[C@H]1CCCO | -6% | ? | -60* | 10 | ? | ?
CC(=O)C1=C(C)NC(SCc2cccc3ccccc23)=C(C#N)C1c1ccco1 (stereo not drawn) | 1% | -21% | -3 | 7 | 4% | 0%
COc1ccccc1NC(=O)Nc1nc(C(N)CC(C)C)cs1 (stereo not drawn) | -83% | ? | -57* | . | -6% | -19%
CCOc1ccc(-c2oc3ccc(C)cc3c(=O)c2O)cc1 | -2% | ? | . | . | . | .
